For 5 compounds, outcome and AC50 results are on record in PubChem BioAssay (EPA / NIEHS).

Molecules are shown by their SMILES. Inconclusive results are not listed. The source holds several records for some structures; these can differ, active in one and inactive in another. The source made the active and inactive calls. How the source made its calls, unless noted: active means hit-call score of the fitted dose curve at least 0.9, where 1 is the maximum; inconclusive means response in the unintended direction; inactive means score below 0.9.

Assay [1] concerns the target Retinoic acid receptor alpha (Homo sapiens) (UniProt P10276). The assay is described as follows: ATG_DR5_RAR_CIS: Attagene CIS-FACTORIAL HepG2 Assay for human Retinoic Acid Receptor Alpha (RARE), DR5 submotif (AID 2282934; active means hit-call score of the fitted dose curve at least 0.9, where 1 is the maximum; inactive means score below 0.9). Conditions: HepG2 Attagene cis-factorial RARE DR5 reporter, mRNA; actives raise or lower the signal. Put shortly:
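Read-out: DR5-driven reporter transcript measured by RT-PCR, 6-FAM primer extension, HpaI digest and capillary electrophoresis. Human HepG2 liver cells carry transiently transfected cis-element reporter constructs; dosing lasts 24 h. Gain or loss of signal fitted against DMSO baseline.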

A short description of assay [2]: ATG_GRE_CIS: Attagene CIS-FACTORIAL HepG2 Assay for human Glucocorticoid Response Elements (GRE) (AID 2282947; active means hit-call score of the fitted dose curve at least 0.9, where 1 is the maximum; inactive means score below 0.9). Conditions: HepG2 GRE cis-reporter, Attagene multiplex mRNA; actives raise or lower the signal. In short, it runs like this: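 Read-out: fluorescent reporter-transcript fragments separated by capillary electrophoresis after RT-PCR. Transiently transfected HepG2 cells carrying cis-element-driven reporter units were dosed for 24 h; gain or loss of signal fitted against DMSO control.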

The nature of assay [3]: ATG_RORE_CIS: Attagene CIS-FACTORIAL HepG2 Assay for human RAR-related Orphan Receptor Element (RORE) (AID 2282959; active means hit-call score of the fitted dose curve at least 0.9, where 1 is the maximum; inactive means score below 0.9). Conditions: HepG2 Attagene cis-factorial RORE reporter, mRNA; actives raise or lower the signal. Put shortly: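 Cells were HepG2 carrying transfected cis-regulated reporter constructs, dosed for 24 hours. Total RNA was reverse-transcribed and reporter cDNA amplified, fluorescently labeled and sized by capillary electrophoresis. Activity was fitted bidirectionally relative to DMSO.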

A short description of assay [4]: ATG_SREBP_CIS: Attagene CIS-FACTORIAL HepG2 Assay for human Sterol Regulatory Element Binding (SREBP) (AID 2282962; active means hit-call score of the fitted dose curve at least 0.9, where 1 is the maximum; inactive means score below 0.9). Conditions: HepG2 Attagene cis-factorial SREBP reporter, mRNA; actives raise or lower the signal. Put shortly: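 Readout: fluorescent reporter-transcript peaks resolved by capillary electrophoresis after RT-PCR. Cells were human HepG2 carrying transfected cis-promoter reporter constructs, dosed for 24 h. Gain or loss of signal was fitted against DMSO controls.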

Assay [5] concerns the target Hepatocyte nuclear factor 4-alpha (Homo sapiens) (UniProt P41235). As to the kind of experiment: ATG_HNF4a_TRANS: Attagene TRANS-FACTORIAL HepG2 Assay for human Hepatocyte Nuclear Factor 4 alpha (HNF4a) (AID 2282982). Conditions: HepG2 HNF4a transactivation reporter, mRNA readout. Put shortly:
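Transient MRTU transfection of HepG2, 24 h dosing. Readout: reporter mRNA via RT-PCR + capillary electrophoresis, fluorescence; activity fit upward relative to DMSO control.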

Assay [6] is described as follows: ATG_M_32_TRANS: Attagene TRANS-FACTORIAL HepG2 Assay for M32 Transcription Factor (Internal Marker) (AID 2282984).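 Further: transcript level of a background control reporter unit measured by RT-PCR and capillary electrophoresis.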 Conditions: HepG2 Attagene TRANS M32 internal marker reporter. Put shortly:
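Read-out: fluorescent reporter cDNA fragments resolved by capillary electrophoresis after RT-PCR of total RNA. Transfected HepG2 cells were exposed to chemical for 24 h. Activity scored in the positive direction relative to DMSO.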

Assay [7] is described as follows: ATG_NF_kB_CIS: Attagene CIS-FACTORIAL HepG2 Assay for human Nuclear Factor Kappa B (NF-kB) (AID 2282991; active means hit-call score of the fitted dose curve at least 0.9, where 1 is the maximum; inactive means score below 0.9). Conditions: HepG2 Attagene cis-factorial NF-kB reporter mRNA; actives raise or lower the signal. Put shortly: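 Endogenous transcription factor activity in HepG2 was captured via cis-regulated reporter constructs; after 24 h dosing, reporter mRNA was reverse-transcribed, amplified, fluorescently labelled and sized by capillary electrophoresis, with activity fitted bidirectionally relative to DMSO.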

In assay [8] the target is human Retinoid X Receptor beta (RXRb), RXRB (gene 6257) (UniProt P28702). The assay is described as follows: ATG_RXRb_TRANS: Attagene TRANS-FACTORIAL HepG2 Assay for human Retinoid X Receptor beta (RXRb) (AID 2283013). In short, it runs like this:
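After a 24 h incubation with test chemical, transfected HepG2 cells carrying NR-Gal4 fusions and GAL4-UAS reporter transcription units yield RNA whose reporter cDNA is FAM-labelled, HpaI-cut and sized by capillary electrophoresis; increases over DMSO are scored.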

Assay [9] in a line: TOX21_p53_BLA_p2_viability: Viability Assessment in the Tox21 HCT-116 p53 Agonism Beta-lactamase Assay, Phase 2 (AID 2283591).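 Further: compound exposure lasted 16 h at 37 °C; actives lower the ATP signal meaning cytotoxicity.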 Put shortly: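 HCT116 p53-bla cells, 4000/well, dosed after 5 h plating (217-fold dilution of DMSO stocks) and incubated 16 h at 37C. Viability taken as cellular ATP by CellTiter-Glo luminescence after 30 min RT; signal loss marks cytotoxicity.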
The target in assay [10] is Cellular tumor antigen p53 (Homo sapiens) (UniProt P04637). The assay is described as follows: TOX21_p53_BLA_p2_ratio: Tox21 HCT-116 p53 Agonism Beta-lactamase Assay, Ratio, Phase 2 (AID 2283592). In short, it runs like this:
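DMSO-normalized, positive-direction endpoint derived from the 460 nm/530 nm FRET ratio in HCT116 p53 beta-lactamase reporter cells exposed 16 h at 37C and loaded with CCF4-AM for 2 h.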

The target is the same in assay [11]. The assay is described as follows: TOX21_p53_BLA_p3_ratio: Tox21 HCT-116 p53 Agonism Beta-lactamase Assay, Ratio, Phase 3 (AID 2283596). Put shortly: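 Cells were seeded at 4000/well, rested 5 h at 37C, then dosed with DMSO compound solutions (217-fold dilution) for 16 h. CCF4-AM substrate was loaded for 2 h at room temperature, and the 460/530 nm emission ratio was fitted for gain of signal versus DMSO.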

Assay [12] has the same target. As to the kind of experiment: TOX21_p53_BLA_p5_ratio: Tox21 HCT-116 p53 Agonism Beta-lactamase Assay, Ratio, Phase 5 (AID 2283599). In short, it runs like this:
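HCT-116 p53-bla cells (4000/well) plated 5 h, dosed with compound (217-fold DMSO dilution) for 16 h at 37 C; CCF4-AM substrate 2 h at room temperature. Activity is the 460/530 nm emission ratio (405 nm excitation), fitted in gain-of-signal direction versus DMSO.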

Assay [13] can be described thus: TOX21_p53_BLA_p5_viability: Viability Assessment in the Tox21 HCT-116 p53 Agonism Beta-lactamase Assay, Phase 5 (AID 2283600). In short, it runs like this:
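Here cell health was gauged by ATP levels in wells holding 4000 cells, each treated 16 h with DMSO-delivered compounds at 217-fold dilution; reduced luminescence marked toxicity.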

Assay [14] deals with Cellular tumor antigen p53 (Homo sapiens) (UniProt P04637). The assay is described as follows: TOX21_p53_BLA_p4_ratio: Tox21 HCT-116 p53 Agonism Beta-lactamase Assay, Ratio, Phase 4 (AID 2283601). In short, it runs like this: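 HCT-116 p53 beta-lactamase reporter cells (4000/well) preincubated 5 h, then compound (217-fold dilution of DMSO stock) for 16 h at 37C. CCF4-AM substrate added 2 h at room temperature; 460/530 nm emission ratio fitted upward versus DMSO.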
Chain of Cellular tumor antigen p53 (Homo sapiens) (P04637 whole entry, looked up): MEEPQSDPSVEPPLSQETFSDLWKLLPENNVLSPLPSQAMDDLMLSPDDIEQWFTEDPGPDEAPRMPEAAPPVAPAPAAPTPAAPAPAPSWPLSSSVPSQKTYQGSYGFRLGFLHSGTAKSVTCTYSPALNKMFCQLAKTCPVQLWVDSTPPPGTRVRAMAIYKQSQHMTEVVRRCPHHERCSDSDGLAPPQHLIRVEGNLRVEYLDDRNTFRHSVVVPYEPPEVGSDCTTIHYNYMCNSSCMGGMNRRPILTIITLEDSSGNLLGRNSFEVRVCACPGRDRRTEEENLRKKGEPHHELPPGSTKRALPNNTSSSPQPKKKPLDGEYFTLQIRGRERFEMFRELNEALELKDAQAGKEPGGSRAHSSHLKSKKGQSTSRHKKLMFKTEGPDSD

A short description of assay [15]: ATG_FoxO_CIS: Attagene CIS-FACTORIAL HepG2 Assay for human Forkhead box O (FoxO) (AID 2282943; active means hit-call score of the fitted dose curve at least 0.9, where 1 is the maximum; inactive means score below 0.9). Conditions: HepG2 Attagene cis-reporter, FoxO element, mRNA; actives raise or lower the signal. Put shortly:
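Read-out: fluorescence of 6-FAM-labelled reporter cDNA fragments resolved by capillary electrophoresis. Transiently transfected HepG2 cells were dosed for 24 h; activity fitted in both directions relative to DMSO controls.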

Assay [16] can be described thus: ATG_PBREM_CIS: Attagene CIS-FACTORIAL HepG2 Assay for human Phenobarbital-responsive Enhancer Module (PBREM) (AID 2282955; active means hit-call score of the fitted dose curve at least 0.9, where 1 is the maximum; inactive means score below 0.9). Conditions: HepG2 PBREM cis-reporter, Attagene multiplexed transcription; actives raise or lower the signal. In short, it runs like this: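 Fluorescence of labelled reporter cDNA fragments, resolved by capillary electrophoresis, gives mRNA induction in transfected HepG2 cells treated for 24 h; DMSO serves as negative control and baseline.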

Assay [17] is described as follows: ATG_NFI_CIS: Attagene CIS-FACTORIAL HepG2 Assay for human Nuclear Factor I (NFI) (AID 2282989; active means hit-call score of the fitted dose curve at least 0.9, where 1 is the maximum; inactive means score below 0.9). Conditions: HepG2 cis-regulatory reporter, NFI response element transcription; actives raise or lower the signal. In short, it runs like this:
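Reporter transcripts were measured by RT-PCR with fluorescent primer extension and capillary electrophoresis 24 h post-treatment. HepG2 cells carried transiently transfected cis-regulated reporter constructs reporting endogenous factor activity; gain or loss fitted against DMSO baseline.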

In assay [18] the target is human Peroxisome Proliferator-activated Receptor alpha (PPARa), PPARA (gene 5465) (UniProt Q07869). The assay is described as follows: ATG_PPARa_TRANS: Attagene TRANS-FACTORIAL HepG2 Assay for human Peroxisome Proliferator-activated Receptor alpha (PPARa) (AID 2283001). Put shortly:
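Transient HepG2 transfection, GAL4-UAS reporters, NR-Gal4 chimeras; 24 h compound exposure. Readout: reporter transcripts by RT-PCR, 6-FAM primer extension, HpaI digest, capillary electrophoresis. Positive direction vs DMSO baseline.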

The nature of assay [19]: TOX21_p53_BLA_p3_viability: Viability Assessment in the Tox21 HCT-116 p53 Agonism Beta-lactamase Assay, Phase 3 (AID 2283593).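 Further: cells exposed to compound for 16 h before reading.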 Put shortly: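 HCT116 cells, 4000/well, dosed 5 h after plating by pin transfer (217-fold dilution from DMSO stock) and incubated 16 h at 37C, 5% CO2. Viability read as ATP luminescence with CellTiter-Glo after 30 min at room temperature.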

Chain of Hepatocyte nuclear factor 4-alpha (Homo sapiens) (P41235 whole entry, looked up): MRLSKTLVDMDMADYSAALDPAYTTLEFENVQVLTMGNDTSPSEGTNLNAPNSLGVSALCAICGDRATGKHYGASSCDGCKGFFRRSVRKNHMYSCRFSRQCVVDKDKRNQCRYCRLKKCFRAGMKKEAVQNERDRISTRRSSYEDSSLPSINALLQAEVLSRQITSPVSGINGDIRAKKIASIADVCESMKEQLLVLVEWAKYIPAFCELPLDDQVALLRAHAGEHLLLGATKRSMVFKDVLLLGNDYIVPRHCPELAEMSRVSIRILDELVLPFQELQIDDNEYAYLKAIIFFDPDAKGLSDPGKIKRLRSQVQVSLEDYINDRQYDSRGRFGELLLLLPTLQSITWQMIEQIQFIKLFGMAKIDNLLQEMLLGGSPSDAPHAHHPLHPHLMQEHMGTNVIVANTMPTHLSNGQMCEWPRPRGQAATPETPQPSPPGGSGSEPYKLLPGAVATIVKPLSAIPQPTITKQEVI
Chain of human Retinoid X Receptor beta (RXRb), RXRB (gene 6257) (P28702 whole entry, looked up, the tested form may be a part): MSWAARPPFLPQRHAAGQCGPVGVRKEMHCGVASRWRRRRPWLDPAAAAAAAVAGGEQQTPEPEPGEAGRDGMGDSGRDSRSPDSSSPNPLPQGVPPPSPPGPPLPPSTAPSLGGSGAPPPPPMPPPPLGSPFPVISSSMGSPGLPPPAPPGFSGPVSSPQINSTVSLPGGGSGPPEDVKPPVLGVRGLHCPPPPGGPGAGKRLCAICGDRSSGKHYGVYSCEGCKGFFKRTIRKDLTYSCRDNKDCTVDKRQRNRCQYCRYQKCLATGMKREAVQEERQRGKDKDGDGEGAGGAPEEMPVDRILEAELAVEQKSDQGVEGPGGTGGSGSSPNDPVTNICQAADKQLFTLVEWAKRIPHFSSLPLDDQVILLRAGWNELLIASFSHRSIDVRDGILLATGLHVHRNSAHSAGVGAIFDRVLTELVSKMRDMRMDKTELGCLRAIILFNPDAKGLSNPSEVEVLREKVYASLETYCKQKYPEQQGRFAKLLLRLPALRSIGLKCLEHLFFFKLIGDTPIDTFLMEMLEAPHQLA
Chain of Retinoic acid receptor alpha (Homo sapiens) (P10276 whole entry, looked up): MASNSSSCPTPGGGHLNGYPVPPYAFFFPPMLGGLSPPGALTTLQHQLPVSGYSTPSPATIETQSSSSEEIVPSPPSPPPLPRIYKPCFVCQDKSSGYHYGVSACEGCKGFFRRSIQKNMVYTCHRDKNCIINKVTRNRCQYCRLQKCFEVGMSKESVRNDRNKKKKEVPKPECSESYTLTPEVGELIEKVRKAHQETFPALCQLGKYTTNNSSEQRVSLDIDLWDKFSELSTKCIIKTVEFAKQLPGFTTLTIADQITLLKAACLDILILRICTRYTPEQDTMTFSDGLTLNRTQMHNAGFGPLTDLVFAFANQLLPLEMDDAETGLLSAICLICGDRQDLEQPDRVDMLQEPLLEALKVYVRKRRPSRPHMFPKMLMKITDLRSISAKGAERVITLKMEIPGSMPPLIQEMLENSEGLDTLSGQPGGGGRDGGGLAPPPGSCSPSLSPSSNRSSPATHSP
Chain of human Peroxisome Proliferator-activated Receptor alpha (PPARa), PPARA (gene 5465) (Q07869 whole entry, looked up, the tested form may be a part): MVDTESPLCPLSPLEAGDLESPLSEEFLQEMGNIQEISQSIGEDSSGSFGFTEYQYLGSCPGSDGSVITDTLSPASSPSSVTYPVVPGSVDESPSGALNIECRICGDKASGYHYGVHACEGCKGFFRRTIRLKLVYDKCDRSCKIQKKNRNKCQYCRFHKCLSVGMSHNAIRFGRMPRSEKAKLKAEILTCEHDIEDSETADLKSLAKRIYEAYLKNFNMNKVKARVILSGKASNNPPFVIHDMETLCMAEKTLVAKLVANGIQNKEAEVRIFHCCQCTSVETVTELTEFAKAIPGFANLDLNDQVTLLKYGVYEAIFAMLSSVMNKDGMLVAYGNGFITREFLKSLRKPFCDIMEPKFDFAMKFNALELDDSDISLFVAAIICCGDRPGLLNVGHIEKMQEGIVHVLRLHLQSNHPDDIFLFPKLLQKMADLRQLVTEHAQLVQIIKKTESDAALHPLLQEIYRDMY

As for `COC(OC)C(C)c1ccccc1` (stereo not given), the call in assay [1], in assay [2], in assay [3], in [4], in assay [5] and in [6] was inactive. In addition, the compound was classed as inactive in assay [7], in [8], in assay [9], in assay [10], in [11] and in assay [12]. Further, the result in assay [13] and in [14] was inactive.
Regarding `CN(C)CCCN1c2ccccc2CCc2ccc(Cl)cc21`, the result in [15], in assay [2], in assay [16], in assay [3], in assay [5] and in assay [17] was inactive. For the same compound, the compound was classed as inactive in assay [7], in assay [18], in [10], in [11], in assay [12] and in assay [13]. For the same compound, in assay [14], the result was inactive. The AC50 in assay [4] was 15.8 µM (active); in [8], 5.79 µM (active); in assay [9], 79 µM (active); in assay [12], 86.8 µM (active); in assay [13], 77.1 µM (active).
As for `O=C(O)/C=C\C(=O)O`, the compound was called inactive in assay [15], in assay [2], in assay [16], in assay [3], in assay [5] and in [6]. Also, the result in assay [17] and in assay [7] was inactive.
Take `CC(C)(C)NC(=O)[C@@H]1CN(Cc2cccnc2)CCN1C[C@@H](O)C[C@@H](Cc1ccccc1)C(=O)N[C@H]1c2ccccc2C[C@H]1O`: the call in assay [15], in assay [2], in [16], in assay [4], in [17] and in assay [8] was inactive. In addition, the outcome in assay [10], in assay [19], in assay [11] and in assay [12] was inactive. The AC50 in [9] is 36.3 µM (active); in assay [10], 40.8 µM (active); in assay [19], 43 µM (active); in [12], 43.8 µM (active); in assay [13] it was 37.5 µM (active); in assay [14], 39.8 µM (active).
For the compound `O=C(C1CCCCC1)N1CC(=O)N2CCc3ccccc3C2C1` (stereo not given), the compound was called inactive in assay [1], in assay [15], in [2], in [16], in assay [3] and in assay [4]. Moreover, the result in assay [7], in [18] and in assay [8] was inactive.

As a reminder, the AC50 is the midpoint of the concentration-response curve, whichever way the signal moves.
